40 compounds from PubChem BioAssay (Tox21) can be followed below.

Results filed as inconclusive are left out. A number with no mark means an inactive call. Calls of active or inactive are those of the source. Calls come from the whole dose curve; as a rule, active = well fitted cell-killing curve with a large enough effect in the repeat runs; inconclusive = weak or mixed curves, or effect the other way; inactive = flat fitted curve, though single readings scatter.
% is set by controls: 0 for no effect and ±100 for the full control effect.

A short description of this assay: qHTS RealTime-Glo MT Cell Viability Assay in HEK293 cells - 0 hour (AID 1224880). Note: top concentration of the series differs between compounds; nearly all actives have a fitted effect of over 45% in size. The note with it: RealTime-Glo luminescence; series mostly up to 76.8 µM. From the text: U.S. Tox21 Program National Center for Advancing Translational Sciences [NCATS] NIH Chemical Genomics Center [NCGC] U.S. Environmental Protection Agency [EPA] National Institutes of Environmental Health Sciences [NIEHS] National Toxicology Program [NTP] U.S. Food and Drug Administration [FDA] Tox21 Assay Overview: Measure of cell viability is critical in the cell-base assay. Analysis of cell viability is necessary for the characterization of cell responses to cytotoxic drugs and environmental stress. A RealTime-Glo MT Cell Viability Assay to monitor cell viability in real time of continues cell culture during 40 hours of compound treatment was used to screen Tox21 10K library compounds in Hek293 cells. The RealTime-Glo MT Cell Viability Assay is a nonlytic, homogeneous, bioluminescent method to measure cell viability in real time using a simple, plate-based method. The assay involves adding NanoLuc luciferase and a cell-permeant prosubstrate to cells in culture. Viable cells reduce the proprietary prosubstrate to generate a substrate for NanoLuc luciferase. This substrate diffuses from cells into the surrounding culture medium, where it is rapidly used by the NanoLuc Enzyme to produce a luminescent signal. The signal correlates with the number of viable cells, making the assay well suited for cytotoxicity studies.
Tox21 Assay Protocol Summary: The mixture of Hek293 cell suspension and reagents were dispensed at 600cells/6 ul/well in 1536-well tissue culture treated black solid bottom plates using a Multidrop dispenser. After the assay plates were incubated at a 37 C/5% CO2 incubator for 5 hours, 23 nL of compounds dissolved in DMSO, positive and negative controls was transferred to the assay plate by a pintool work station. The plates were incubated at 37 C for 40 hours. The luminescence intensity were measured at 0h, 8h, 16h, 24h, 32h and 40h time points using ViewLux plate reader during compound treatment.
A general note: Quantitative high-throughput screening tests each substance at several concentrations.
For the compound `CCOc1ccccc1N`, the compound was classed as inactive.

In the case of `CCC/C=C/CO`, the compound was called inactive.

For the compound `ClC(Cl)Cl`, the result was inactive.

With `O=Cc1ccc(O)c(O)c1O`, the call was inactive.

As to `CC(C)O`, the outcome was inactive.

On to `Cc1cc(S(=O)(=O)O)c(N)cc1Cl`, for which the compound was called inactive.

As for `C1CSCCS1`, the compound was called inactive.

In the case of `Cc1ccc(C=O)s1`, the outcome was inactive.

Turning to `Cc1nc(N)nc(N)c1-c1ccc(Cl)c(Cl)c1`, the outcome was inactive.

As for `CCCCNC(=S)NCCCC`, the call was inactive.

As to `CN(C)CC[C@@H](c1ccc(Cl)cc1)c1ccccn1`, the outcome was inactive.

Regarding `Cc1ccccc1C(=O)Nc1ccc(C(=O)N2CCCC(O)c3cc(Cl)ccc32)c(C)c1` (stereo not given), the outcome was inactive.

As for `CCOC(=O)C1CC(=O)C(=C(O)C2CC2)C(=O)C1` (stereo not given), the outcome was inactive.

`CC(C)=CCC[C@](C)(O)[C@@H]1CC=C(C)CC1`: the result was inactive.

Consider `FC(F)(F)C(Cl)(Cl)Cl`, for which the call was inactive.

Turning to `Cc1nc(-c2ccccn2)ncc1C(=O)Nn1cc(C)c2cc(F)ccc21`, the outcome was inactive.

In the case of `Oc1ccccc1F`, the call was inactive.

For the compound `CCCNC(C)(C)COC(=O)c1ccccc1`, the outcome was inactive.

Consider `CC1(C)C(=O)N(Cl)C(=O)N1Br`, for which the compound was classed as inactive.

Consider `CCC(=O)c1ccc2c(c1)N(CCCN(C)C)c1ccccc1S2`, for which the result was inactive.

For the compound `C=CCCCCCCCCO`, the result was inactive.

As for `COC(=O)c1ccc2cc(C(=O)OC)ccc2c1`, the activity change, negative = cytotoxicity is 3.21% [at 15.8 µM].

In the case of `COc1cc(N)c(Cl)cc1C(=O)NC1CCN(Cc2ccccc2)CC1`, the compound was classed as inactive.

Regarding `Nc1ccc(Oc2ccc(N)c(N)c2)cc1`, the compound was called inactive.

In the case of `CC(=O)OC1C2(C)CCC(C2)C1(C)C` (stereo not given), the compound was classed as inactive.

As for `C=C(C)C(=O)OCCOP(=O)(O)O`, the compound was called inactive.

Take `O=S(=O)(O)C(F)(F)F`: the outcome was inactive.

For the compound `C[C@]12CCC(=O)C=C1CC[C@@H]1[C@@H]2CC[C@@]2(C)[C@H]1CC[C@]2(O)C(=O)CO`, the result was inactive.

For `CC(C)C1=CC2=CC[C@@H]3[C@](C)(CCC[C@@]3(C)C(=O)O)[C@H]2CC1`, the outcome was inactive.

With `CN1C(=O)CC(c2ccccc2)C1=O` (stereo not given), the outcome was inactive.

For the compound `NC(=O)NS(=O)(=O)c1ccc(Cl)cc1`, the call was inactive.

In the case of `c1ccc(CN(CC2=NCCN2)c2ccccc2)cc1`, the result was inactive.

Regarding `CCN(O)CC`, the result was inactive.

For `CN(C)CCOc1ccccc1Cc1ccccc1`, the compound was called inactive.

For the compound `CC(=O)Nc1ccc(C)c(Cl)c1`, the call was inactive.

Consider `OCCN(CCO)CCN(CCO)CCO`, for which the compound was called inactive.

On to `CC1=C2[C@H](/C=C(\C)C(=O)O)CC[C@@H](C)[C@H]2CC1`, for which the result was inactive.

As for `COc1cc(C)ccc1C(C)C`, the outcome was inactive.

Consider `Cc1cccc(C)c1NC(=O)CN1CCCCCC1`, for which the outcome was inactive.

Consider `O=C(O)C(=O)Cc1c[nH]c2ccccc12`, for which the outcome was inactive.
